Experimental findings from PubChem BioAssay AID1508600 (Functional Genomics Laboratory (NCATS/FGL), 2020) are described below.

Hit rate of the full screen: of about 53,000 sequences, about 3,700 (7%) were called active. This is one part of a sample in which actives are shown more often than they occur.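 The calls were made as follows: active = gene knockdowns whose robust z-score for IL-1 alpha signal is at least 2 or at most -2, so actives lie on both sides; inactive = the rest.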

This assay is described as follows: Components of the Cytosolic LPS Sensing Pathway: Gene Identification via Genome-wide siRNA Screen.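 Also: robust z of the log signal after scaling to non-targeting control siRNA wells of the plate.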 To be noted: RAW264.7 macrophages, IL-1a HTRF, actives lie on both sides, screened at 100 nM (by protocol), cells primed 5 h with Pam3CSK4 first. The gist of the method: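 Using IL-1a HTRF as read-out, the screen measured release from RAW264.7 cells after 48h siRNA knockdown (100 nM), 5 h Pam3CSK4 priming and 24 h cytosolic LipidA. Values were expressed relative to negative-control wells as robust z-scores.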
Take “GGAGGCCAAGCAGAAAGAGTT against Kars”: the z-score is 0.184 (inactive).
With GCGACAAAGCUCGUUAUGATT against Hmgb2, the z-score is -2.3 (active).
Turning to CCUUGUAGCUCUGAGGAUATT against Teddm3, the z-score was -0.529 (inactive).
GGUGCCAUUCAUCUUUCAATT against Tmprss3: the z-score was 1.85 (inactive).
Turning to GUCCAGAGUGACCACAUUUTT against Pemt, the z-score was -0.471 (inactive).
Take GGGUAUGAGCAUAAAAUAATT against Il16: the z-score is -1.2 (inactive).
On to CCCUGCUGUCGUUUUGACUTT against Senp3, for which the z-score was -0.122 (inactive).
On to GGGAAAGCCAUCCUUCACUTT against Erich5, for which the z-score was 0.288 (inactive).
To GGAGGAUACAGUGGAGGGATT against Fbxl19 belongs 2.81 (active).
For GCUCCUACUACUGCUUUGCTT against Crem, the z-score was 0.979 (inactive).
As to CGAAUUGAAUUCUACGAACTT against Pmm2, the z-score is 0.252 (inactive).
For the sequence GGCAUGGCUGGCAAAAACATT against Ppp1r15a, the z-score is -1.85 (inactive).
To GGAGAUCCUAGGCUUGAACTT against Vsx2 belongs 0.279 (inactive); to GGUUAAGGAGAAAUGUGAUTT against Mob3a, -0.0804 (inactive); to GGGCUACAUUCCUUCCAAUTT against Frk, 5.59 (active).
For the sequence GGACAAAGAAACUCAUAGGTT against A530021J07Rik, the z-score was 0.737 (inactive).
Consider GGAGAUGGCCGACUUCUAUTT against Coa8, for which the z-score is 0.934 (inactive).
Consider GGAGUUUGCCAGUCAGAUCTT against Ralgps1, for which the z-score was -2.11 (active).
GGAGAGAAAAAGUAAUAUCTT against Fgf1: the z-score was 0.843 (inactive).
As to GGAACAACGGAAAAGCGAGTT against Ankrd1, the z-score was 1.25 (inactive).
With GGAGGGUCGGCUUAUAAUUTT against Adam6b, the z-score was 2.16 (active).
Under CGGAAUCUGACUGGUAUCGTT against Banp stands -1.21 (inactive); under CGUUUUACCACCGUGUGCUTT against Gfra1, -0.284 (inactive); under GGCAAGUUGACCGUGUUUUTT against Dtnb, -0.307 (inactive).
As to GGAAGAAAACGCAACUAUATT against Atp1b3, the z-score is 0.246 (inactive).
For CCAUCUGUAACGGAUCUGATT against Prorsd1, the z-score is 0.893 (inactive).
Under GGGACAAAGAGAUACACAUTT against 9530056K15Rik stands 1.11 (inactive); under GCCUCAUUGAAAGGAUCCATT against Mgat5b, -2.32 (active).
For CCAGAAACCGUGAUAAAAUTT against Immp2l, the z-score was 2.12 (active).
To GGACUUCACUUUUCUAUGATT against Tmem64 belongs 1.47 (inactive).
GUGUCAACCUAAGCUUGGCTT against Tlx3: the z-score was -1.19 (inactive).
To GGCCUUCCUUGACCAAUCUTT against Ren1 belongs -2.11 (active).
Under GGAGACAGAUGAAUGAACCTT against Tifab stands 0.0548 (inactive); under GGUUCGUCAUACCUCCUCATT against C77080, -0.00884 (inactive); under “GGGCCUUUAGUCCUCAAAGTT against Psmg3”, 0.387 (inactive).
To GGAGAUCCUGGAAGACUUCTT against Ocstamp belongs 2.18 (active).
For the sequence GGAAACACCAAGAUUCCAGTT against Sprr3, the z-score is -0.445 (inactive).
Under GGUCAGCCAGACCAUUUCUTT against Edc3 stands -1.27 (inactive); under “GCCUGUUCGGUGUUCAACUTT against Etv3”, 0.808 (inactive).
Consider GGCCUUUACGUCUUCCUAGTT against Zdhhc12, for which the z-score is -1.19 (inactive).
Take GCACGAAGAACCACACAAGTT against Sp110: the z-score was 2.37 (active).
To GCGACCGUAUUGUCACUUGTT against Arpc1a belongs -0.465 (inactive); to GGCCAUAUCUUAAAGUUAATT against Hcfc1r1, -0.246 (inactive).
To GCUCCUACAGAGAAUAAGATT against Eny2 belongs -1.7 (inactive).
As for CCCUAUCUUCAGGCCAUUGTT against Gm10283, the z-score is -1.97 (inactive).
Regarding CGACAAGAAAACAUACUAGTT against Gins4, the z-score is 2.28 (active).
To GGACUACCAUCGACCUUCATT against Nek2 belongs 1.15 (inactive).
GGAAUUCAUGAACUACUAUTT against Capsl: the z-score was -2.07 (active).
As to GGGAGAGCUGCUGUUUUUCTT against Rxfp3, the z-score is 1.46 (inactive).
For the sequence GCCAAUUUGAAGGUUUUCATT against Tlr8, the z-score was 1.58 (inactive).
To GCAUGACCUCAGGUUUUCUTT against Il20rb belongs 1.57 (inactive); to GCCUUUGAUAAAAGUCCGGTT against Saxo2, -0.93 (inactive); to CCUGAACGACAGAUUGGCATT against Krt20, -0.697 (inactive).
Consider AUUACAAGGUUUGUGGAUATT against Gsdmc3, for which the z-score is 0.188 (inactive).
To GGCCCUAUUAGAGAUAAAATT against Robo3 belongs -1.2 (inactive); to GGUGGAUUUUAAGUUUCCUTT against Aurkc, 3.43 (active); to CCUUUCUUGUGUUUACAGGTT against P2ry6, -0.347 (inactive).
On to GGGAAGACAAGAACAACUUTT against Pitrm1, for which the z-score is 0.756 (inactive).
To CGAUGACGAUGCCUAACCATT against Dgkeos belongs -2.34 (active).
Turning to CCUAUUGUGAGCUUAAUGCTT against Nrxn2, the z-score was -0.74 (inactive).
Under GCUCAGAUAAUGGCCUACATT against Smarca4 stands 2.28 (active).
As for GCUAGAUUUCUACUGUGUCTT against Mindy1, the z-score was 0.527 (inactive).
Take GCCUGUGUAUUCUCGCUAUTT against Mon1a: the z-score was 0.345 (inactive).
Under GCUACGGAUGCUUUUCAAATT against Ube2i stands -0.351 (inactive).
Turning to CGCUUCAUGACUUCUGAAUTT against Ppp1r32, the z-score was 0.0722 (inactive).
To CCAAAUGACUAGCACCAGUTT against Arl5c belongs -2.22 (active); to GCAUAAUUCUAAAGACGGGTT against Zfp143, -0.1 (inactive).
Under GGUCUGUAUGUCAUUUAUCTT against Ywhag stands -0.208 (inactive); under GGUCCAAUUAACCUAUCUUTT against Ppip5k2, -2.06 (active).
Turning to GCGGCAAGAUUAAUAAGUCTT against Mpzl1, the z-score was 0.798 (inactive).
Under CCUGACAGUACCAAAAAAUTT against Pax4 stands -0.599 (inactive); under GGGACAACAUUCAAAGGUCTT against Hdgfl1, -0.322 (inactive); under GGAAAAAAUACCAGAAACATT against Klre1, -2.68 (active).
With GGUCAGAAAUUCUAAGUUGTT against Gpatch2, the z-score was 1.09 (inactive).
As for GACUCAUUCUGCAAUGAAGTT against Ifna5, the z-score was 0.105 (inactive).
On to GGCUACGUGAAGGAACAGUTT against Rps10, for which the z-score is 0.397 (inactive).
To GGGACAGUUUUCGGACUUCTT against S1pr4 belongs -0.362 (inactive); to “GGAAGUCCACGAAACUAAATT against Prl3d1”, 0.359 (inactive).
GGAGAAAGCCUUCCAAUUUTT against Kel: the z-score was -0.273 (inactive).
With GGAUUUGAGGUUCAUAUAATT against Cdk20, the z-score is -2.48 (active).
For GGUAGCAAAUCCAACAAGATT against Slamf1, the z-score was 0.226 (inactive).
With GGAAAACUUUAGCUACAAATT against Ppp4r4, the z-score was -0.231 (inactive).
CCCAGGAACUAUGAGUUGUTT against Rnf31: the z-score was -1.87 (inactive).
As to GUGGGAAUUCUGAAAAAUATT against Vmn1r231, the z-score was 0.301 (inactive).
In the case of GCUGAGAAUCGUUUAAAUGTT against Ugt2a3, the z-score was 0.00662 (inactive).
To CCAUCUGGACUUCAGUUUUTT against Rap1gap2 belongs 0.901 (inactive).
Take GCAAAUGUAUUAUGUCCUUTT against Gm5478: the z-score is 0.0907 (inactive).
For the sequence CCAAACCAGUGGAGUCCAUTT against Slc7a14, the z-score is -2.26 (active).
Turning to GGAUACUCGGGAUCUAGUATT against Anxa11, the z-score was -1.44 (inactive).
GGAUCAUGGGCGAAUGAUGTT against Rae1: the z-score is -1.41 (inactive).
With “CCAACAAAAACGUACUUUGTT against 9530091C08Rik”, the z-score was 1.24 (inactive).
To GGAGCAAGAUGAAGAAGAGTT against Ticam2 belongs -2.26 (active); to CCCUUUCGACAGAUUAGACTT against Zfp69, -1.23 (inactive); to GGUUGUUCAUGAGCCGAACTT against Rpl18, -0.0641 (inactive).
To GGCUGGUGUAAUCGAAACATT against Ttc39c belongs 0.0501 (inactive); to UGCCUGUAAACCAACAAGGTT against Prb1, -2.04 (active); to CCGAGUAAGUUUAACUAAGTT against Lrrc39, -0.501 (inactive).
To GGAAAGACCUCUUGAUAGGTT against Tbkbp1 belongs 0.113 (inactive); to GGAACAUAUACUGGACAGATT against Zfp825, 0.436 (inactive); to CCUCCUUAUCCAUAAUAUUTT against Slc35a3, 0.727 (inactive).
On to GGGCUUCAGAAAAUCCAGGTT against Dclre1a, for which the z-score was -0.447 (inactive).
Turning to GCUGGUAAACAUAGGUGGCTT against C1qtnf4, the z-score is 2.18 (active).
Under CCAAAUAUCACACACCCGATT against Fam187a stands 0.798 (inactive); under GGAUAAUUCACAGUUCAAATT against Tlk1, 1.14 (inactive); under GGGCUAUGUAUUGUAAAUGTT against Nxf1, -2.79 (active).
With GGACAGUAAUAUGAUGAGCTT against Lzts1, the z-score is -0.943 (inactive).
On to GGCUCUGUUUAUCCUGGAGTT against Pcdha7, for which the z-score is -0.0385 (inactive).
Regarding GGACUUUUCUGCUAUUUACTT against Kcnh2, the z-score was -0.471 (inactive).
